Out of some 310,000 compounds screened, about 11,000 (3.5%) were called active. Not shown: some 4% with an inconclusive outcome. Calls follow the shape of the dose curve; as a rule, active = well fitted inhibition curve with a large enough effect; inconclusive = small, poorly fitted or top-dose-only effect, or another doubt; inactive = no such curve, though single readings can be large or run the other way. Only a selection was taken, and actives are over-represented in it overall. Some compounds were tested as several samples or in several runs, with calls that do not always agree.
Potency is read from the fitted curve at half-maximal effect.

For the experiment, the target named is 4'-phosphopantetheinyl transferase ffp (Bacillus subtilis) (UniProt Q9F4F7). In words: qHTS Assay for Inhibitors of Bacillus subtilis Sfp phosphopantetheinyl transferase (PPTase).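 Also: the enzyme is Sfp with the accession as filed and its product quenches rhodamine fluorescence.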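 As to largest response in the series, negative = inhibition: 0% = enzyme reaction without inhibitor and -100% = no enzyme wells.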 Particulars: Biochemical Sfp PPTase activity. An outline of the steps:
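Fluorescence-quenching assay: 15 nM Sfp-PPTase preincubated 15 min at room temperature with compound, then 5 uM rhodamine-CoA and 12.5 uM BHQ-2-labelled YbbR peptide added. Fluorescence (ex 525/em 598 nm) read at start and after 30 min; difference gives rate.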
In general terms: Quantitative high-throughput screening tests each substance at several concentrations.
On to `O=C(NC1CCCCC1)c1cc(C2CC2)on1`, for which the largest response in the series, negative = inhibition is 2.59% (inactive).

With `CC(C)(C)C(=O)CSc1nc2ccccc2o1`, the largest response in the series, negative = inhibition was 7.38% (inactive). Same read-out and setting: the figure for `CC1C(=O)C(C)C(c2ccc(O)cc2)NC1c1ccc(O)cc1` (stereo not drawn) is 4.83% (inactive). In the case of `N#Cc1ccsc1NC(=O)CN1CCCCC1`, the Potency was 89.1 µM (active). As for `COC1=C(N2CCOCC2)C(=O)c2ccccc2C1=O`, the largest response in the series, negative = inhibition was -22.9% (inactive).

For the compound `CCOc1cc(C)ccc1OCc1nnc(SCC(=O)Nc2cccc(C(=O)O)c2)n1-c1ccccc1`, the largest response in the series, negative = inhibition is 22.3% (inactive). As to `O=C(O)c1cc(S(=O)(=O)N(Cc2ccccc2)c2ccccc2)ccc1Cl`, the largest response in the series, negative = inhibition is 19% (inactive).

Turning to `Cn1c(=O)c2c(SCC(=O)NCC3CCCO3)nc(CC(C)(C)C)nc2n(C)c1=O` (stereo not drawn), the largest response in the series, negative = inhibition is -16% (inactive). In the case of `Cc1ccc(NC(=O)Cn2nnc(C(=O)NCc3ccco3)c2N)c(C)c1`, the largest response in the series, negative = inhibition was -4.99% (inactive). The same measure, in the same setting: the figure for `CCN(CC)CCCCn1c(-c2ccccc2)nc2c(N3CCOCC3)nc(C)nc21` is 39.5% (inactive); for `Cc1c(C(=O)N(C)CCc2cnn(C)c2)oc2c(F)cccc12` it is 4.37% (inactive); for `Cn1c(SCC(=O)N2CCCC2)nnc1-c1cccs1` it is 5.11% (inactive).

In the case of `COC/C=C/C1=CC2=CC(=O)C(C)(OC(=O)CCC(=O)OC)C(=O)C2=CO1` (stereo not drawn), the Potency was 56.2 µM (active) and the largest response in the series, negative = inhibition is -28.3% (inactive).

Take `CC(C)c1nc(CNC(=O)CC2C(=O)NCCN2Cc2cccc(F)c2F)cs1` (stereo not drawn): the largest response in the series, negative = inhibition is 7.23% (inactive).

As for `COc1ccc(-c2c(C#Cc3ccccc3)c3ccccc3n2C)cc1`, the largest response in the series, negative = inhibition was -20.7% (inactive). On the same count and under the same terms, the figure for `O=C(Nc1ccc(S(=O)(=O)Nc2nccs2)cc1)c1cccc(S(=O)(=O)N2CCOCC2)c1` is 10% (inactive); for `N#Cc1ccc(/C=C2\CCn3c2nc2cc(C(=O)O)ccc2c3=O)cc1` it is 31.1% (inactive). Same read-out and setting: the figure for `COc1cc(C2NC(=O)NC(c3ccccc3)=C2C(C)=O)c(Br)cc1OCC(N)=O` (stereo not drawn) is 18.5% (inactive); for `Cc1cc(C)n(-c2ccc3nncn3n2)n1` it is 10.3% (inactive).

Turning to `Cc1ccc(N2CCN(C(=O)c3cccs3)CC2)c(C)c1`, the largest response in the series, negative = inhibition is -4.64% (inactive). On to `CCN(CC)c1ccc(C(=O)N/N=C(\C)c2cccc(OC)c2)cc1`, for which the largest response in the series, negative = inhibition is -1.28% (inactive). Same read-out and setting: the figure for `Cc1cc(C)c(S(=O)(=O)c2cc(F)ccc2C)c(=O)[nH]1` is 27.3% (inactive). Take `O=[N+]([O-])c1cccc2ncccc12`: the largest response in the series, negative = inhibition was 8.82% (inactive). With `CCCn1c(CCNc2nc(-c3ccc(OC)cc3)cs2)nc2ccccc21`, the largest response in the series, negative = inhibition was -0.532% (inactive).

As to `O=C1CSC(=S)N1c1ccc(O)cc1`, the largest response in the series, negative = inhibition was -9.51% (inactive). Consider `Cc1ccc(C)c(NC(CC(=O)c2ccccc2)C(=O)OCC(=O)c2cccs2)c1` (stereo not drawn), for which the Potency was 39.8 µM (active). For the compound `Cc1nc2c(c(=O)n1Cc1ccco1)c1nc3ccccc3nc1n2Cc1ccccc1`, the Potency was 8.91 µM (active). Turning to `CN(C(=O)c1cccc([N+](=O)[O-])c1)c1ccccc1C(=O)NCc1ccccc1`, the largest response in the series, negative = inhibition was 15.3% (inactive).

As for `CCOc1ccc(S(=O)(=O)NCCCn2ccnc2)cc1NC(C)=O`, the largest response in the series, negative = inhibition was 13.6% (inactive). Still for that read-out and setting: under `CN(CCC1CCOCC1)C(=O)CC1C(=O)NCCN1Cc1cccc(F)c1` (stereo not drawn) stands 18.8% (inactive); under `Cc1ccc(CNC(=O)[C@@H](NC(=O)Cc2ccccc2)C(C)C)cc1`, 19.7% (inactive); under `Cc1ccc(C(=O)Nc2cccc3ncccc23)cc1[N+](=O)[O-]`, 9.98% (inactive). `Cc1cccc(CSc2nc3c(c(=O)n2C)SCC3)c1`: the Potency is 50.1 µM (active).

For `CN(C)S(=O)(=O)c1cccc(-c2nn(-c3ccccc3)cc2/C=C2\SC(=S)N(CC(=O)O)C2=O)c1`, the Potency is 56.2 µM (active). Consider `CCc1ccc(-c2cc(C(=O)NCc3ccco3)c3ccccc3n2)s1`, for which the Potency is 31.6 µM (active). Take `CCCCCCCC/C=C\CCCCCCCC(=O)NCC(=O)O`: the largest response in the series, negative = inhibition was 8.62% (inactive). On the same count and under the same terms, the figure for `COc1ccc(C)cc1NC(=O)c1[nH]c(C)c(C(C)=O)c1C` is 1.79% (inactive); for `COc1ccccc1N1CCN(C(=O)c2ccc(NC3=NC4CS(=O)(=O)CC4S3)cc2)CC1` (stereo not drawn) it is 11.2% (inactive).

In the case of `COCCN(C(=O)CCC(=O)Nc1nccs1)C(C(=O)NCCC(C)C)c1ccc(F)cc1` (stereo not drawn), the largest response in the series, negative = inhibition is 9.51% (inactive).

In the case of `Cc1ccc(C(=O)CNc2ccc(F)cc2)cc1`, the largest response in the series, negative = inhibition is -8.3% (inactive). Consider `NNC(=O)c1oc2nc(-c3ccccc3)cc(-c3ccco3)c2c1N`, for which the largest response in the series, negative = inhibition was -13.3% (inactive). Same read-out and setting: under `COc1ccccc1N1CCN(C(=O)c2cc(=O)c3cc(C)ccc3o2)CC1` stands -2.28% (inactive); under `O=C(Cn1nc(C(=O)O)c2ccccc2c1=O)Nc1ccc(F)cc1`, 1.99% (inactive); under `O=C(O)c1cccc2c1C(=O)N(C1CCCC1)C2`, 17.2% (inactive).

On to `CCc1ccccc1N(CC(=O)NCCSCc1ccco1)S(C)(=O)=O`, for which the Potency was 17.8 µM (active).

In the case of `O=S(=O)(NCCc1ccc(Cl)cc1)c1cccs1`, the largest response in the series, negative = inhibition is 7.54% (inactive). In the case of `Cc1ccc(N2C(=O)CC(Sc3ncn[nH]3)C2=O)cc1` (stereo not drawn), the Potency was 56.2 µM (active). As for `O=c1[nH]c(=O)c2nc3ccccc3nc2[nH]1`, the largest response in the series, negative = inhibition was 8.31% (inactive).

For `Cc1cccc(C(=O)Nc2ccc(Oc3cnccn3)cc2)c1`, the largest response in the series, negative = inhibition is 11% (inactive). The same measure, in the same setting: under `COc1cccc(NC(=O)C(=O)c2cn(CC(=O)N3CCOCC3)c3ccccc23)c1` stands 11.1% (inactive); under `COc1ccc(CCNC(=O)c2ccccc2-c2ccccc2C(=O)O)cc1OC`, 5.81% (inactive); under `C=CCn1c(SCC(=O)NCC2CCCO2)nc2sc(C)c(C)c2c1=O` (stereo not drawn), 13.7% (inactive).

Take `CCCC(=O)n1nc(-c2ccccc2)nc1N`: the largest response in the series, negative = inhibition was -3.09% (inactive).

As for `CCOC(=O)C(C)n1cnc2c(nnn2-c2ccc(F)cc2)c1=O` (stereo not drawn), the largest response in the series, negative = inhibition was 8.12% (inactive). Consider `COc1ccccc1-c1nnc(NC(=O)c2ccc3ncsc3c2)o1`, for which the Potency is 79.4 µM (active). Turning to `COc1cc2c(cc1OC)CN(CC(=O)Nc1ccc(F)cc1)CC2`, the largest response in the series, negative = inhibition was 2.33% (inactive). Turning to `Cc1ccc(OCC(=O)Nc2ccc(NC(=O)c3cccs3)cc2)c(C)c1`, the largest response in the series, negative = inhibition is 29.1% (inactive).

With `CN(c1ccc(O)cc1)c1nc(-c2cccnc2)cs1`, the largest response in the series, negative = inhibition is 0.24% (inactive). On the same count and under the same terms, under `CN1CCN(C(=O)c2ccccc2NC(=O)COc2ccccc2Cl)CC1` stands 18.2% (inactive); under `Cc1cc(-c2cccs2)nc(-n2cccc2)n1`, 1.03% (inactive). As for `CCOc1cccc(/C=N/N2C(=O)CSC2=S)c1O`, the Potency is 10 µM (active).

As for `O=[N+]([O-])c1ccc(O)c(/C=N/Nc2ccccc2[N+](=O)[O-])c1`, the largest response in the series, negative = inhibition is -9.69% (inactive). Regarding `CC(NC(=O)c1ccco1)c1ccc2c(c1)OCO2` (stereo not drawn), the largest response in the series, negative = inhibition is 11.2% (inactive). The same measure, in the same setting: the figure for `CCCCn1c(N)c(N(CC)C(=O)c2ccccc2C(F)(F)F)c(=O)[nH]c1=O` is 6.91% (inactive); for `CC(=O)Nc1ccc(NC(=O)CSc2ncnc3c2cnn3Cc2ccccc2)cc1` it is 13.9% (inactive); for `c1ccc2cc3c(NCCN4CCOCC4)ccnc3cc2c1` it is -20.1% (inactive). With `CC(=O)Nc1ccc(S(=O)(=O)Nc2cc(C)cn(Cc3ccc(C)cc3)c2=O)cc1`, the largest response in the series, negative = inhibition was 1.38% (inactive). As to `Cc1n[nH]c(C)c1S(=O)(=O)N1CCCC(C(=O)Nc2ccc(Br)cc2)C1` (stereo not drawn), the largest response in the series, negative = inhibition is 15.6% (inactive). On the same count and under the same terms, the figure for `COc1cc(C2/C(=C(\O)c3ccc4c(c3)CC(C)O4)C(=O)C(=O)N2c2nnc(C)s2)cc(OC)c1OC` (stereo not drawn) is -19.8% (inactive). Consider `O=C(NC(Cc1c[nH]c2ccccc12)C(=O)O)/C(=C/c1ccco1)NC(=O)c1ccccc1` (stereo not drawn), for which the Potency is 44.7 µM (active). For `CCCCNC(=O)c1ccccc1NC(=O)c1ccccc1N(C)S(C)(=O)=O`, the Potency was 50.1 µM (active).

Turning to `CC1=C(C(=O)Nc2ccccc2)C(c2cccs2)C(C#N)=C(SCC#N)N1` (stereo not drawn), the Potency was 39.8 µM (active). On to `O=C1CSC(c2ccc(Cl)cc2)N1` (stereo not drawn), for which the Potency is 79.4 µM (active). Consider `Cc1ccn(C(CC(=O)c2ccc(Br)cc2)C(=O)O)n1` (stereo not drawn), for which the Potency was 22.4 µM (active). As to `COc1ccc(CCNC(=O)Cc2ccc(C)cc2)cc1OC`, the Potency was 39.8 µM (active). On to `O=C(CN1C(=O)/C(=C\c2ccccc2F)SC1=S)Nc1nc2ccccc2s1`, for which the largest response in the series, negative = inhibition was 5.28% (inactive). For `Cc1noc(C)c1-c1cc(NCc2cccnc2)ncn1`, the largest response in the series, negative = inhibition is -20.7% (inactive).

For the compound `CCC(c1nnnn1Cc1ccco1)N(CCc1ccccc1)Cc1cc2cccc(C)c2[nH]c1=O` (stereo not drawn), the Potency is 25.1 µM (active).

For `COc1ccc(NC(=O)N2CCCC2C(=O)NCc2ccccc2Cl)cc1` (stereo not drawn), the largest response in the series, negative = inhibition was 1.27% (inactive). As for `Cc1ccc(Nc2nc(-c3sc(NC(=O)c4ccccc4)nc3C)cs2)cc1`, the largest response in the series, negative = inhibition is 0.727% (inactive). For `CCN1C(=O)/C(=c2\s/c(=C3\Sc4ccccc4N3C)c(=O)n2C)N(C)C1=S`, the largest response in the series, negative = inhibition was 1.11% (inactive).

Consider `O=C(NCc1ccco1)/C(=C/c1ccco1)NC(=O)c1ccccc1`, for which the largest response in the series, negative = inhibition was -7.6% (inactive).

Take `Cn1c(CC(=O)Nc2ccccc2)nnc1SCC(=O)c1ccccc1`: the Potency was 35.5 µM (active). `O=C(NC1CCCC1)C(=O)c1c[nH]c2ccccc12`: the largest response in the series, negative = inhibition is 20.8% (inactive). The same measure, in the same setting: under `CCn1c(-c2ccoc2C)n[nH]c1=S` stands 11.6% (inactive). Still for that read-out and setting: under `Cc1cc(C(F)F)nn1CC(=O)NC1CCCCCC1` stands 15.4% (inactive). With `CCOC(=O)Cc1csc(NC(=O)CSc2ccc(Br)cc2)n1`, the largest response in the series, negative = inhibition was 11.6% (inactive).

For `COc1ccc(Cl)cc1S(=O)(=O)N1CCN(CC(=O)C(C)(C)C)CC1`, the largest response in the series, negative = inhibition was 7.95% (inactive). For the compound `Cc1ccc2c(c1)C(c1ccccc1)N(C(=O)c1ccc(F)cc1)CC(=O)N2` (stereo not drawn), the largest response in the series, negative = inhibition is -5.97% (inactive).

For `COc1cccc(OCC(=O)Nc2ccccc2C(N)=O)c1`, the largest response in the series, negative = inhibition is 10.7% (inactive).

In the case of `Cc1nn(C)c(Oc2ccccc2)c1[N+](=O)[O-]`, the largest response in the series, negative = inhibition was 4.16% (inactive). Same read-out and setting: under `CC(O)c1ccc(OCCN(C)c2ccccn2)cc1` (stereo not drawn) stands -0.377% (inactive).

The values above are taken from PubChem BioAssay AID1490 (National Center for Advancing Translational Sciences (NCATS), 2009).
